“And” between values parts separate entries of the source, which are not always exact repeats. Equal values may be shown once. Records with an inconclusive call do not appear. The source holds several records for some structures; these can differ, active in one and inactive in another. The source made the active and inactive calls. Unless noted, calls follow the shape of the dose curve; as a rule, active = well fitted curve in the direction sought with a large enough effect; inconclusive = small, poorly fitted or top-dose-only effect, or another doubt; inactive = no such curve, though single readings can be large; an effect the other way counts as inactive or inconclusive.

Experiment [1] is described as follows: Primary qHTS for inhibitors of La Crosse Virus (LACV) - induced cell death in SH-SY5Y cells (AID 1508616).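 Also: top concentration of the series differs between compounds; 0% = infected DMSO wells and 100% = uninfected DMSO wells; higher means more rescue of cells from virus-induced death.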 An outline of the steps: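 Cytopathicity rescue screen: compounds pinned onto SH-SY5Y cells, which are then infected with LACV (MOI 0.01) and held 6 days at 37C. Percent activity is scaled between infected DMSO control and uninfected DMSO control.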
The target of experiment [2] is Calcium and integrin-binding protein 1 (Homo sapiens) (UniProt Q99828). As to the kind of experiment: Primary qHTS for Identification of Calcium Integrin Binding Protein 1 (CIB1) Competitor (AID 1508620).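 Also: GST tagged CIB1 binding a fluorescein labelled alphaIIb integrin peptide tracer; top concentration of the series differs between compounds; % is scaled to controls: 0 for no effect and ±100 for the full control effect.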 A digest of the protocol: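 Fluorescence polarization competition: CIB1-GST (1 uM final) preincubated with compound 15 min at room temperature, then FITC-labeled alphaIIb peptide (100 nM final) added for another 15 min. Polarization read at Ex 480/Em 540.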

Experiment [3] can be described thus: Primary qHTS for small molecule stabilizers of the endoplasmic reticulum resident proteome: Secreted ER Calcium Modulated Protein (SERCaMP) assay (AID 1508630). Also: potency is read from the fitted curve at half-maximal effect. A digest of the protocol: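 The SH-SY5Y reporter protocol was run at 3 concentrations up to 38.3 uM (primary) or 11 concentrations (follow-up): 16 h compound, 100 nM thapsigargin for 4 h, then extracellular luciferase luminescence.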

A short description of experiment [4]: A High-Content qHTS Against Drug Library for the Identification of Small Molecules that Inhibit DYT1 Early Onset Primary Dystonia-Associated Cell Pathology (AID 1645839; calls by dose curve; also: series mostly up to about 46 µM). An outline of the steps: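 Induced EGFP-delE TorsinA cells are imaged after 48 h of compound treatment. Punctate fusion-protein distribution gives the %pathology value, while nuclei counts flag toxicity. Wild-type EGFP-hTOR1A cells define the normal pattern.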

Experiment [5] deals with Cytochrome P450 2C9 (Homo sapiens) (UniProt P11712). Briefly: Cytochrome P450 family 2 subfamily C member 9 (CYP2C9) small molecule antagonists: luciferase biochemical (cell-free) qHTS assay (AID 1645842; active = well fitted curve in the direction sought with a large enough effect in the repeat runs; an effect the other way counts as inactive or inconclusive; also: nearly all actives have a fitted effect of over 55% in size; also: potency is read from the fitted curve at half-maximal effect). A digest of the protocol:
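P450-Glo CYP2C9 system: proluciferin substrate with enzyme in mix containing 0.4% BSA, 10 min at room temperature, then NADPH regeneration solution added and incubated 1 h at 37C. Detection reagent stopped reaction; luminescence read after 20 min as RLU.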

A short description of experiment [6]: Primary qHTS for inhibitors of nuclear receptor binding SET domain protein 2 (NSD2) in an isogenic RCH-ACV NSD2 p.E1099K mutant (9B) (AID 1645876). Also: nearly all actives have a fitted effect of over 70% in size. Also: potency is read from the fitted curve at half-maximal effect. As to activity change, negative = viability loss: % is scaled to controls: 0 for no effect and ±100 for the full control effect.
The nature of experiment [7]: Primary qHTS for inhibitors of nuclear receptor binding SET domain protein 2 (NSD2) in an RCH-ACV wild type WT cells (2C) (AID 1645877). Also: nearly all actives have a fitted effect of over 70% in size. Also: potency is read from the fitted curve at half-maximal effect.
In experiment [8] the target is Calcium and integrin-binding protein 1 (Homo sapiens) (UniProt Q99828). Briefly: Validation qHTS for Identification of Calcium Integrin Binding protein 1 (CIB1) Competitor (AID 1508618). Also: % is scaled to controls: 0 for no effect and ±100 for the full control effect. A digest of the protocol: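 In this qHTS validation, the LOPAC set (up to 114 uM) was tested for blocking CIB1 binding to a fluorescein-tagged alphaIIb peptide, with FP detection at 480/540 nm.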

Experiment [9] has as its target Cytochrome P450 2D6 (Homo sapiens) (UniProt P10635). Briefly: Cytochrome P450 family 2 subfamily D member 6 (CYP2D6) small molecule antagonists: luciferase biochemical (cell-free) qHTS assay (AID 1645840; active = well fitted curve in the direction sought with a large enough effect in the repeat runs; an effect the other way counts as inactive or inconclusive; also: nearly all actives have a fitted effect of over 55% in size; also: potency is read from the fitted curve at half-maximal effect). A digest of the protocol: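 P450-Glo CYP2D6 system: proluciferin substrate converted by enzyme to luciferin, read by luminescence proportional to activity. Enzyme-substrate mix with compound 10 min at room temperature, then NADPH regeneration 1 h before detection reagent.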

The next experiment addresses Papain (Carica papaya) (UniProt P00784). As to the kind of experiment: Primary qHTS assay for inhibitors of the protease papain (AID 1645873).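 Also: papain turnover of Z-FR-AMC read as the AMC fluorescence gain over 10 min; series mostly up to about 50 µM; % is scaled to controls: 0 for no effect and ±100 for the full control effect.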
In experiment [10] the target is N-terminal Xaa-Pro-Lys N-methyltransferase 1 (Homo sapiens) (UniProt Q9BV86). Briefly: Confirmatory qHTS for Inhibitors of N-terminal methyltransferase 1 (NTMT1): MTaseGlo Assay (AID 1645874).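 Also: luminescence from SAH made as NTMT1 methylates SPKRIA peptide using SAM; series mostly up to about 100 µM; 0% = DMSO control and -100% = no-enzyme control; nearly all actives have a fitted effect of over 65% in size.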 An outline of the steps:
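Room-temperature NTMT1 reaction, 30 min, with 100 uM SAM and 1 uM SPKRIA substrate; enzyme 125 nM. Read-out: MTase-Glo luminescence, normalized to no-enzyme and DMSO controls.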

Experiment [11] addresses Cytochrome P450 3A4 (Homo sapiens) (UniProt P08684). Briefly: Cytochrome P450 family 3 subfamily A member 4 (CYP3A4) small molecule antagonists: luciferase qHTS assay (AID 1645841; active = well fitted curve in the direction sought with a large enough effect in the repeat runs; an effect the other way counts as inactive or inconclusive; also: nearly all actives have a fitted effect of over 45% in size). A digest of the protocol: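 P450-Glo CYP3A4 enzyme with proluciferin substrate was preincubated with DMSO-dissolved compounds for 10 min at room temperature. NADPH regeneration solution started a 1 h reaction. Detection reagent stopped it, and luminescence was read after 20 min.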

Chain of Papain (Carica papaya) (P00784 whole entry, looked up): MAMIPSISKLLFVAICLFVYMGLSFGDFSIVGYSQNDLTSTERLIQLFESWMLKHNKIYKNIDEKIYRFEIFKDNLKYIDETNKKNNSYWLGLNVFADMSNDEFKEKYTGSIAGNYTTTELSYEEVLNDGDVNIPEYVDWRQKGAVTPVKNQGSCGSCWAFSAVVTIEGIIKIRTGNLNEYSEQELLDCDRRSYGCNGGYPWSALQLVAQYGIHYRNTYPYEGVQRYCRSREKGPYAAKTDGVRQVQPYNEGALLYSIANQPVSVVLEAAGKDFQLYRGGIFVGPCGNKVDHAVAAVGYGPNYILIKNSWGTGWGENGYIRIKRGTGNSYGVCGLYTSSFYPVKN
Chain of Cytochrome P450 2D6 (Homo sapiens) (P10635 whole entry, looked up): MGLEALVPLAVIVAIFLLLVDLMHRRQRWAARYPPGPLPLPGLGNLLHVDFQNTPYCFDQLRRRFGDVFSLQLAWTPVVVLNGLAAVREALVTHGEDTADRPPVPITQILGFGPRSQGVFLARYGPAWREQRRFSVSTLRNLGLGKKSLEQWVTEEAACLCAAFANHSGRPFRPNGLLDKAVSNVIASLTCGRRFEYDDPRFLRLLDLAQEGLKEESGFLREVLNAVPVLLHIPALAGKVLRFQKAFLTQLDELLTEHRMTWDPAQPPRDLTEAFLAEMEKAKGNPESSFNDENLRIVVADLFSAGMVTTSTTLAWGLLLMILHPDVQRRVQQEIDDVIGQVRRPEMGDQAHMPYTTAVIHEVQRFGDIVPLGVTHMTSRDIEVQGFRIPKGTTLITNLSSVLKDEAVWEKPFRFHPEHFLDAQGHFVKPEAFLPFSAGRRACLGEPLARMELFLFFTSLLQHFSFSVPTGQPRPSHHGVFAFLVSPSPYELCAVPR
Chain of Calcium and integrin-binding protein 1 (Homo sapiens) (Q99828 whole entry, looked up): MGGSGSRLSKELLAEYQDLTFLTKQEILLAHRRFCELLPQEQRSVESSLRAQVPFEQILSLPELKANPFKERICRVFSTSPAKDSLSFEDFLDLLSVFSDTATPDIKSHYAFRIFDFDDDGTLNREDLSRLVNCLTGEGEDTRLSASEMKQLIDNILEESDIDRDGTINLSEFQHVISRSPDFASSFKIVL
Chain of Cytochrome P450 2C9 (Homo sapiens) (P11712 whole entry, looked up): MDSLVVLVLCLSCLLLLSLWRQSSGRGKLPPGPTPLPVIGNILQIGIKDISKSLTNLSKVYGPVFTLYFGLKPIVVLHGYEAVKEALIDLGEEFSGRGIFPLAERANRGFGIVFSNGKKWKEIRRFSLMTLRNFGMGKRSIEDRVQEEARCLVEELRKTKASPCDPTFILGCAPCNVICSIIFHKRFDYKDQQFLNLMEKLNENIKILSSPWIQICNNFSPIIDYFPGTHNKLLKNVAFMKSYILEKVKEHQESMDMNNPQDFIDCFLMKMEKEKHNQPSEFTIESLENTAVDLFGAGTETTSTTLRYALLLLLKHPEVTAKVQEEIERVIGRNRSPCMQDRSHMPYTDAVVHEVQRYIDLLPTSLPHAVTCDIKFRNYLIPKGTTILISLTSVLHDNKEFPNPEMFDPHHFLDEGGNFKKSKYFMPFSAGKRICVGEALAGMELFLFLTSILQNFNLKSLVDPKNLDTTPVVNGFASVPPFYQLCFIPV
Chain of Cytochrome P450 3A4 (Homo sapiens) (P08684 whole entry, looked up): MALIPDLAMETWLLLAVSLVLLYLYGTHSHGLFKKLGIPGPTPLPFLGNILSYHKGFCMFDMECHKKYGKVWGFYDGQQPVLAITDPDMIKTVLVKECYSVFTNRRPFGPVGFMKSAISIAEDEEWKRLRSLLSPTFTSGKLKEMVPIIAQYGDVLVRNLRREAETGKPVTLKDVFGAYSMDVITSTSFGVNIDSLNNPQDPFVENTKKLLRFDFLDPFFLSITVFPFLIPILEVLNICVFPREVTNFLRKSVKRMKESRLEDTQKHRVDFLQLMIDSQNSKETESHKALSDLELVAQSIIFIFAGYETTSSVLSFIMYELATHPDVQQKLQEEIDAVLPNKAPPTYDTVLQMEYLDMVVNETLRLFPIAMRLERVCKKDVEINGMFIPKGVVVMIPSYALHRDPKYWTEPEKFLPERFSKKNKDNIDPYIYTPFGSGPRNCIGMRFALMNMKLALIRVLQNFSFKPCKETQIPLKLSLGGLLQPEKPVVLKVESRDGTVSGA
Chain of N-terminal Xaa-Pro-Lys N-methyltransferase 1 (Homo sapiens) (Q9BV86 whole entry, looked up): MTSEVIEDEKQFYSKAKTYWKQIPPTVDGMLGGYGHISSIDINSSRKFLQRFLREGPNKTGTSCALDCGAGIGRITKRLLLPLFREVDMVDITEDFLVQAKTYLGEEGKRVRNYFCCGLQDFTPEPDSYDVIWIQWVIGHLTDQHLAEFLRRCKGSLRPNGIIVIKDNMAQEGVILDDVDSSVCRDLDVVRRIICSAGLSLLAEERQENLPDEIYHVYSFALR

With `c1ccc2[nH]c(-c3cscn3)nc2c1`, the Potency entry in [1], in [2], in experiment [3], in experiment [4], in [5] and in experiment [6] was “inactive” in each case. Besides, in experiment [7], the Potency result was “inactive and 13.2 µM (active)”.
As to `Cc1cccc(-c2[nH]ncc2-c2ccc3ncccc3n2)n1`, the result in [8] was inactive. Moreover, the Potency result in experiment [2] and in experiment [3] was “inactive” each time.
In the case of `C[C@@H](c1ncncc1F)[C@](O)(Cn1cncn1)c1ccc(F)cc1F`, the outcome in experiment [8] was inactive. Besides, the Potency result (in experiment [2]; in [3]; in experiment [9]; with Papain (Carica papaya)) was “inactive” each time.
Regarding `COCCCN1CCC(NC(=O)c2cc(Cl)c(N)c3c2OCC3)CC1`, the Potency entry in experiment [1], in experiment [2], in [3], in experiment [4], in experiment [6] and in experiment [7] was “inactive” in each case. Further, the values for the Potency in experiment [9] and in experiment [5] were 3470 nM (active) and 2450 nM (active), respectively.
On to `COc1ccc(C2(C#N)CCC(C(=O)O)CC2)cc1OC1CCCC1` (configuration not stated), for which the Potency entry in experiment [2], in experiment [3], in [9], in [5], in [6] and in experiment [7] was “inactive” in each case.
In the case of `S=c1nc[nH]c2nc[nH]c12`, the Potency entry in [1], in experiment [2], in experiment [3], in experiment [4], in experiment [9] and in experiment [10] was “inactive” in each case. Moreover, the Potency in [5] is 19500 nM (active); in experiment [6], 944 nM (active) and 2.63 µM (active); in [7], 668 nM (active) and 1.66 µM (active).
On to `O=P(O)(O)C(O)(Cn1ccnc1)P(=O)(O)O`, for which the Potency result in experiment [2] and in [3] was “inactive” in each case. Besides, in experiment [6], the activity change, negative = viability loss was 6% [at 4.96 µM] (inactive). In addition, the outcome in [7] is “inactive [at 4.96 µM]”.
Consider `CCN(CC)CCOc1ccc(Nc2ncc3cc(-c4c(Cl)cccc4Cl)c(=O)n(C)c3n2)cc1`, for which the Potency result in experiment [2] and in experiment [3] was “inactive” in each case. Moreover, the figures for the Potency in experiment [6] and in [7] were 417 nM (active) and 468 nM (active), respectively.
As to `C[C@H](Cn1cnc2c(N)ncnc21)OCP(=O)(O)O`, the Potency result in experiment [2] and in experiment [3] was “inactive” throughout.
With `CC(=O)NC[C@H]1CN(c2ccc(N3CCOCC3)c(F)c2)C(=O)O1`, the Potency result (in experiment [3]; in experiment [9]; with Papain (Carica papaya); in experiment [6]; in [7]) was “inactive” throughout. Further, the compound was called inactive in [11].
As for `Cc1nc(Nc2ncc(C(=O)Nc3c(C)cccc3Cl)s2)cc(N2CCN(CCO)CC2)n1`, the Potency entry in experiment [1], in experiment [2], in experiment [3], in experiment [9] and in [5] was “inactive” each time. The Potency in experiment [6] was 0.7 nM (active) and 12.9 nM (active) and 20.9 nM (active).
Regarding `CCOC(=O)C1=C[C@@H](OC(CC)CC)[C@H](NC(C)=O)[C@@H](N)C1`, the Potency result in [2], in experiment [3], in [6] and in [7] was “inactive” throughout.
As to `O=C(CS(=O)Cc1ccco1)NCC=CCOc1cc(CN2CCCCC2)ccn1` (configuration not stated), in experiment [2], the Potency entry is “inactive”.
With `N[C@@H](Cc1cc(I)c(Oc2cc(I)c(O)c(I)c2)c(I)c1)C(=O)O`, the Potency result in experiment [1], in experiment [2], in experiment [4], in experiment [9], in [6] and in experiment [7] was “inactive” in each case. Further, the Potency entry in [3] was “inactive and 749 nM (active)”.
Turning to `CCN(CC)CCOc1ccc(Cc2ccccc2)cc1`, the Potency result in experiment [1], in [2], in [3] and in experiment [5] was “inactive” throughout. Moreover, the Potency in experiment [9] is 6170 nM (active); in experiment [7] it was 29900 nM (active).
Consider `C[C@]12CCC(=O)C=C1CC[C@@H]1[C@H]2[C@@H](O)C[C@@]2(C)[C@H]1CC[C@]2(O)C(=O)CO`, for which the Potency result in experiment [3] was “inactive”.
Turning to `Nc1nc(Cl)nc2c1ncn2[C@H]1C[C@H](O)[C@@H](CO)O1`, the Potency result in experiment [2], in [3] and in experiment [9] was “inactive” in each case. For the same compound, the Potency in experiment [6] was 46.8 nM (active); in experiment [7], 41.7 nM (active).
Regarding `Clc1ccc2c(N3CCN(CCCN4CCN(c5ccnc6cc(Cl)ccc56)CC4)CC3)ccnc2c1`, in experiment [8], the result was inactive. Further, the Potency entry (in experiment [2]; in [3]; with Papain (Carica papaya); in experiment [6]; in experiment [7]) was “inactive” in each case.
Regarding `CN(C)CCc1c[nH]c2ccc(Cn3cncn3)cc12`, the Potency result in experiment [2] and in experiment [3] was “inactive” throughout.

Source of the values: PubChem BioAssay (NCATS).
